# Bioassay records as filed in PubChem BioAssay.
# TRPV1 agonist: human TRPV1 agonism; Q8NER1; TRPV1-expressing cells, Fluo-8 calcium influx, agonist mode; activation, % at 8.33 µM; hit rate 0.19% among 320,000; in the data active means activation above about 80%; inconclusive means between about 30% and that limit; further: 0% is about no effect
# Target sequence (Q8NER1 whole entry, looked up): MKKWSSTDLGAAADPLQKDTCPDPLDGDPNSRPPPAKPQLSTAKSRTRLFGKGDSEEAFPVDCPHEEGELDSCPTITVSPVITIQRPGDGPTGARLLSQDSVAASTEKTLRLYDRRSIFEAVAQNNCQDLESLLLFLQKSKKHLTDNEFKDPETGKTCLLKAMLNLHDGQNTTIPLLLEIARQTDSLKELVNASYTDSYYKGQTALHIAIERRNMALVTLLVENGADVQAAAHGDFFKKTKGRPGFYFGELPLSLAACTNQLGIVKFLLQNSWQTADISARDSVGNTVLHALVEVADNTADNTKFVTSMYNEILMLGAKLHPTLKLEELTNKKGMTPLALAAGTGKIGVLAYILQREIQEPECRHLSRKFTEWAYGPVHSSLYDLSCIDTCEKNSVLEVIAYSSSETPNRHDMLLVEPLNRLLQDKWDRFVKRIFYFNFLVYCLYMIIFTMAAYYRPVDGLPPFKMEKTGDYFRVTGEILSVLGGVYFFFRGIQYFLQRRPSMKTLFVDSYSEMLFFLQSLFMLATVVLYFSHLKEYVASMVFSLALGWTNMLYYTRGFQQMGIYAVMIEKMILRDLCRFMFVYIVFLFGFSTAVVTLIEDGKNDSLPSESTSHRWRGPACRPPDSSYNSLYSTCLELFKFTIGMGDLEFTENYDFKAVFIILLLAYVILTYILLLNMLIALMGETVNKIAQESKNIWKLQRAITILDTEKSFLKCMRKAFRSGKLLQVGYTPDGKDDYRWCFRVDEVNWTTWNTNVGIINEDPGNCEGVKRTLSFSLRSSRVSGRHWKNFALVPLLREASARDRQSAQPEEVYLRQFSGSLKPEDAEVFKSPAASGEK
#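 Fluo-8 calcium influx in TRPV1-expressing cells, kinetic read (ex 480/em 520 nm). Compound added and read 3 min for agonist activity, followed by capsaicin at EC20 final and 2 min further read for enhancement.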
# Giardia killer: kills Giardia lamblia; Giardia lamblia trophozoite viability; activity change, % at 7.66 µM, hits read low; hit rate 0.15% among 340,000; AID 540267; in the data active means activity change below about -80%; inconclusive means between about -30% and that limit;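 further: parasites exposed to compound for two days anaerobically before the ATP read; on the % scale 0 is the no-effect control and ±100 the full control effect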
#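 ATP-content bioluminescence gauges trophozoite survival. Cells (100/well) receive compound and incubate anaerobically for 48 hrs at 37 deg C; detection reagent follows for 15-30 min at room temperature.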
# FUS suppressor: rescues growth of FUS-expressing yeast | S. cerevisiae FUS-expressing, growth rescue, OD600, 24 h | Potency, µM (top dose mostly 76.6 µM), usual class: activators | hit rate 0.24% among 390,000 | AID 1347120;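 further: potency means the concentration at half of the fitted maximal effect; plate controls were DMSO vehicle for no effect and reference control for full effect; nearly all actives have a fitted effect of over 55% in size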
#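 Read-out: OD at 600 nm after 24hr at 30C, reporting rescue of FUS-induced yeast toxicity. Cells at OD 0.005 in galactose (2%) minimal medium; compounds tested in a dilution series; CP55940 titration from 92uM final as control.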
# ELG1 DNA repair: ELG1-dependent DNA repair inhibition | HEK293T ELG1-luciferase reporter, luminescence, 16 h; DNA damage induced by 5-fluorouridine | Potency, µM (highest dose often 46.1 µM), for inactives: at the top dose activity change, negative = inhibition, most hits filed as inhibitors | hit rate 2.3% among 330,000 | AID 504467; further: potency means the concentration at half of the fitted maximal effect; on the % scale 0 is the no-effect control and ±100 the full control effect; nearly all actives have a fitted effect of over 55% in size
#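 In this reporter screen, reduction of luminescence relative to DMSO vehicle indicated activity. Compounds and 5-fluorouridine were added together to 2,000 cells per well, incubated for 16 hr at 37 °C, then developed with ONE-Glo.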
# TRPV1 PAM: human TRPV1 potentiation; hit rate 0.02% among 320,000; AID 540277; TRPV1-expressing cells, Fluo-8 calcium influx, capsaicin EC20 potentiation; potentiation, % at 8.33 µM; in the data active means potentiation above about 80%; inconclusive means between about 30% and that limit; further: 0% is about no effect
#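 Cells expressing TRPV1 were dye-loaded with Fluo-8 and read kinetically: 10 s baseline, 3 min after compound (agonist portion), then 2 min after EC20 capsaicin (allosteric enhancer portion). Calcium-bound dye fluorescence at 480/520 nm.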
# The depositor's hits bear a star; i = inactive; ? = inconclusive; · = no result shown. Rows were chosen to be rich in hits. Some 2.3% of all compounds tested hit in one or more screens of this group. Unless noted, the call rests on the fitted dose curve; in most records, active means well fitted curve in the direction sought with a large enough effect; inconclusive means small, poorly fitted or top-dose-only effect, or another doubt; inactive means no such curve, though single readings can be large; an effect the other way counts as inactive or inconclusive.
SMILES,TRPV1 agonist,Giardia killer,FUS suppressor,ELG1 DNA repair,TRPV1 PAM
Cc1ccc(Nc2nc(N/N=C/c3c[nH]c4ccccc34)nc(N3CCOCC3)n2)cc1,-3,-5,?,16µM*,-11
CCc1ccc2[nH]c(=O)c(CN(Cc3ccccc3OC)C(=O)Nc3ccccc3OC)cc2c1,5,-1,i,23µM*,-8
Cc1ccc(-c2nn(C)c(=O)c3ccccc23)cc1CNC(=O)c1ccccc1,-3,14,i,16µM*,11
O=C(NCCc1csc(-c2ccccc2)n1)c1c(F)cccc1Cl,9,2,i,18µM*,?
COc1ccc(N2CCN(C(=O)c3nn(-c4ccc(C)cc4)c(=O)n(C)c3=O)CC2)cc1,·,·,i,·,·
C[C@@H]1CN([C@H](C)CO)C(=O)CCCn2nncc2CO[C@@H]1CN(C)C(=O)Nc1cccc2ccccc12,·,·,i,·,·
COc1ccccc1NC(=O)CSc1nc2ccccc2c(=O)n1CC1CCCO1 (stereo not drawn),4,-17,i,-6%,-8
Cc1cc2cc(CN(Cc3cccs3)C(=S)NCc3ccco3)c(=O)[nH]c2cc1C,0,-16,·,21µM*,-1
CCC(C)(C)n1nnnc1C(c1cc2cccc(C)c2[nH]c1=O)N1CCCC1 (stereo not drawn),0,-9,32µM*,-27%,?
CCN1CCCC1CNCc1cccc(OC)c1OCc1ccccc1F (stereo not drawn),0,-16,i,-2%,18
CCCCNc1c(-c2ccc(OC)c(SC(C)CC)c2)nc2ccc(C)cn12 (stereo not drawn),·,-14,?,7.3µM*,·
C=CCOc1ccc(CN(C)CC(=O)Nc2ccc3c(c2)CCC3)cc1,22,-13,i,-7%,-5
Cc1cc2ccccc2n2c(SCC(=O)Nc3ccc(S(=O)(=O)N4CCC(C)CC4)cc3)nnc12,-5,-3,i,26µM*,10
O=C(C1=C[C@H](c2coc3ccccc3c2=O)C[C@H](OCc2ccc(CO)cc2)O1)N1CCN(Cc2ccc3c(c2)OCO3)CC1,8,6,i,13µM*,1
COC(=O)c1ccccc1NC(=O)c1ccc(=O)n(Cc2cccc(C)c2)c1,·,·,i,·,·
COc1ccc(COc2cc(-c3cccc(OC)c3)nc3ccc(NC(=O)c4ccc(OC)cc4)cc23)cc1,1,-2,?,4.1µM*,-7
CCCc1cc(C(=O)N2CCCC(C(=O)c3cc(C)c(OC)c(C)c3)C2)n(C)n1 (stereo not drawn),-1,7,?,8.2µM*,13
COc1cc(NC(=O)CCCOc2cc(=O)n(C)c3ccccc23)cc(OC)c1OC,·,·,i,·,·
CCn1c(=O)n(CC)c2cc(S(=O)(=O)N3CCc4ccccc43)ccc21,11,19,i,16µM*,-16
COc1cccc(CSc2nc3n(n2)C(c2cccs2)C(C(=O)Nc2ccccc2C)=C(C)N3)c1 (stereo not drawn),·,·,i,·,·
Cc1ccc(Cn2nnnc2CN2CCC(NC(=O)c3ccc(Br)cc3)CC2)cc1,10,-12,i,21µM*,-31
COC(=O)c1scc(-c2ccc(C)cc2)c1S(=O)(=O)N1CCN(c2ccc(C)cc2C)CC1,·,·,i,·,·
COc1cc(C2CC(=O)c3c([nH]c(C(=O)OCCOC(C)C)c3C)C2)cc(OC)c1OC (stereo not drawn),-3,34,i,10µM*,6
C[C@@H]1CN(C(=O)c2cc(COc3cccc(C(F)(F)F)c3)on2)C[C@H](C)O1,4,15,·,15µM*,?
CCn1c2ccccc2c2cc(NC(=O)COC(=O)c3cc(OC)c(OC)cc3OC)ccc21,-1,15,i,9.2µM*,11
SMILES,TRPV1 agonist,Giardia killer,FUS suppressor,ELG1 DNA repair,TRPV1 PAM
COc1ccccc1CNC(=O)C(=O)NCC(c1cccs1)S(=O)(=O)c1ccc(F)cc1 (stereo not drawn),·,·,28µM*,·,·
O=C(NCCc1ccccc1)c1ccc(CSc2nc3ccncc3n2Cc2ccccc2)cc1,·,·,i,·,·
Cc1cccc(S(=O)Cc2ccc(C(=O)N3CCOCC3)o2)c1 (stereo not drawn),1,-17,i,1%,28
CCOc1ccc(-c2nc(Cn3ccn4nc(-c5ccc(OCC)c(Cl)c5)cc4c3=O)c(C)o2)cc1,·,·,i,·,·
O=C(c1ccc2c(=O)n(CCc3ccccc3)c(=O)[nH]c2c1)N1CCN(c2ccccc2)CC1,20,0,i,-5%,-2
COc1ccc(S(=O)(=O)/N=C2\C=C(Nc3ccc(O)cc3)C(=O)c3ccccc32)cc1,?,-5,i,5.8µM*,0
CC(C)(C)[C@H]1C=C(C(=O)NCc2nc3ccccc3[nH]2)O[C@@H](OCc2ccc(CO)cc2)C1,23,-3,i,?,?
